The nature of assay [1]: qHTS assay to identify small molecule agonists of the sonic hedgehog signaling (Shh) pathway (AID 1259368; calls by dose curve;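 also: NIH/3T3-derived 3T3Gli1-Luc cells carrying a stable Gli1-driven firefly luciferase reporter; series mostly up to about 92 µM; nearly all actives have a fitted effect of over 15% in size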). In a few lines: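 A Gli1 transcriptional response element controlled firefly luciferase in 3T3Gli1-Luc cells. Compounds and a positive control were added 4 hr after plating, and cells were incubated a further 24 hr at 37 C before luminescence detection.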
Assay [2] addresses Estrogen receptor beta (Homo sapiens) (UniProt Q92731). Kind of assay: qHTS assay to identify small molecule antagonists of the estrogen receptor beta (ER-beta) signaling pathway (AID 1259378; active = well fitted inhibition curve with a large enough effect in the signal ratio in the repeat runs, not every such curve was filed as active; the % refers to the signal ratio). In a few lines:
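ER-beta-UAS-bla HEK293T (GripTite) cells in 2% charcoal-stripped FBS medium were preincubated 6 hr at 37C, dosed with compound, then stimulated with 1 nM E2 (final) for 16 hr; beta-lactamase reporter read by B/G FRET fluorescence after 2 hr substrate loading.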
A general note: Quantitative high-throughput screening tests each substance at several concentrations.

The nature of assay [3]: qHTS assay to identify small molecule agonists of the androgen receptor (AR) signaling pathway in the presence of an antagonist - cell viability counter screen (AID 1259379).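 Also: MDA-kb2 human breast cancer cells carrying an MMTV luciferase reporter; series mostly up to about 92 µM; nearly all actives have a fitted effect of over 25% in size.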 In a few lines: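 Seed MDA-kb2 at 3,000 cells/well; incubate 5 hr, 37C, 0% CO2. Add nilutamide to 3.0uM final, then pin compounds at 15 concentrations. Incubate 16 hr. Add CellTiter-Fluor at 15 hr, read fluorescence after 1 hr.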

The nature of assay [4]: qHTS assay to identify small molecule agonists of the estrogen receptor beta (ER-beta) signaling pathway - cell viability counter screen (AID 1259380). Also: nearly all actives have a fitted effect of over 30% in size. In a few lines: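 CellTiter-Glo read, 30 min RT, same wells as bla assay; cells ER-beta-UAS-bla HEK293T; 16 hr compound, 37C; medium 2% charcoal-stripped FBS.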
The target of assay [5] is Androgen receptor (Homo sapiens) (UniProt P10275). The experiment in a line: qHTS assay to identify small molecule agonists of the androgen receptor (AR) signaling pathway in the presence of an antagonist (AID 1259381; calls by dose curve; also: nearly all actives have a fitted effect of over 15% in size). In a few lines: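 Test compounds at 15 concentrations were incubated for 16hr with MDA-kb2 reporter cells in presence of 3.0uM nilutamide (final). Signal: ONE-Glo luciferase luminescence.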
Androgen receptor (Homo sapiens), sequence (P10275 whole entry, looked up): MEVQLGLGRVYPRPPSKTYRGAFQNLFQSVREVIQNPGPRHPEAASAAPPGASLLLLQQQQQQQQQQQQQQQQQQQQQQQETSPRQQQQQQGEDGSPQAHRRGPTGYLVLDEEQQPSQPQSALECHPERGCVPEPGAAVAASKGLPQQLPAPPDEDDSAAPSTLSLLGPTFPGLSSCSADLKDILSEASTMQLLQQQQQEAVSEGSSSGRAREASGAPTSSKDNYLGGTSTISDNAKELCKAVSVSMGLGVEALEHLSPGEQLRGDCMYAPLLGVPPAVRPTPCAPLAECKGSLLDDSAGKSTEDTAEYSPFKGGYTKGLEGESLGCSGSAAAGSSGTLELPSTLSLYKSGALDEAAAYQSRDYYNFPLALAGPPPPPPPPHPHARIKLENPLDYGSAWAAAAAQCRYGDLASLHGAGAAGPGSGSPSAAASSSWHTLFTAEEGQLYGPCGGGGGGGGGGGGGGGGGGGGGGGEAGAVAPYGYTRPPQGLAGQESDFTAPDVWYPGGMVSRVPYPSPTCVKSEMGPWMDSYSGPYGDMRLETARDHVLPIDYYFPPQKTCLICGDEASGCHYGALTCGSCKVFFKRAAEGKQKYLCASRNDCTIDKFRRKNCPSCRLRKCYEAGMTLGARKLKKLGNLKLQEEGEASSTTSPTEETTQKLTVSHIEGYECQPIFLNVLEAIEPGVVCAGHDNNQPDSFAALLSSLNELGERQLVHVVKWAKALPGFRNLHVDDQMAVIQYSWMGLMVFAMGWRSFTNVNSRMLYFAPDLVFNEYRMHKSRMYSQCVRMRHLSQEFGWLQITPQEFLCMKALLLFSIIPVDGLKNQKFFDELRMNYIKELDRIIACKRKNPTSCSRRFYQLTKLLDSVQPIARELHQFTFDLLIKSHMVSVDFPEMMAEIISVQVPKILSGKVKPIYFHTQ

Assay [6] is described as follows: qHTS assay to identify small molecule antagonists of the estrogen receptor beta (ER-beta) signaling pathway - cell viability counter screen (AID 1259382). Also: series mostly up to about 92 µM; nearly all actives have a fitted effect of over 55% in size. In a few lines: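 In this multiplexed counter screen, cells were seeded at 2,000 per well in medium with 2% charcoal-stripped FBS and incubated 6 hr before compound and 1nM final E2 were added. Sixteen hours later, ATP-based luminescence reported viability.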

Assay [7] deals with Estrogen receptor (Homo sapiens) (UniProt P03372). The experiment in a line: qHTS assay to identify small molecule agonists of the estrogen receptor alpha (ER-alpha) signaling pathway in the presence of an antagonist (AID 1259383; calls by dose curve; also: top concentration of the series differs between compounds; nearly all actives have a fitted effect of over 15% in size). Put shortly: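 Stably transfected VM7Luc4E2 reporter cells, kept 5 days in charcoal-stripped serum, received ICI-182,780 at 10.0nM final before compound addition. Following 22hr incubation at 37C and 5% CO2, luciferase signal was read by luminescence.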
Estrogen receptor (Homo sapiens), sequence (P03372 whole entry, looked up): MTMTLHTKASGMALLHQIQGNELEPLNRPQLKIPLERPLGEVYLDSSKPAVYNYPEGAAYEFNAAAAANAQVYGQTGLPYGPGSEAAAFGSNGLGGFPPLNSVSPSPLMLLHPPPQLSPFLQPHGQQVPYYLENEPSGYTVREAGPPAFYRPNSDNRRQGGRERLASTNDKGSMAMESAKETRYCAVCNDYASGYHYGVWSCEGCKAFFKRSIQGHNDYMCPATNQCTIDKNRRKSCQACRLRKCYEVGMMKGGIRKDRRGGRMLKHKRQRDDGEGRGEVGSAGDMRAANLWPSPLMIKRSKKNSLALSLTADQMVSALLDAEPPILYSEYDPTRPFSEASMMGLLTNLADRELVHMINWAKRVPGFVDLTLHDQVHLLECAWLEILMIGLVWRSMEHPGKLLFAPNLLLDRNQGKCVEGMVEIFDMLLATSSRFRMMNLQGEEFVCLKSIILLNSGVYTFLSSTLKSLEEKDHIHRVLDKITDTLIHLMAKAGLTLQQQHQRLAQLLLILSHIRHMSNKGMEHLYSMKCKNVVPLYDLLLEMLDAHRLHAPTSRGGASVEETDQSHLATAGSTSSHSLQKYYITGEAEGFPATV

Assay [8] in a line: qHTS assay to identify small molecule agonists or antagonists of the thyroid stimulating hormone receptor (TSHR) signaling pathway - wild type cell line counter screen (AID 1259384; calls by dose curve). In a few lines:
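Wild-type HEK293 cells were plated 18 h at 37 C/5% CO2, pin-dosed with compound plus Ro20-1724 medium, held 30 min at room temperature, then given cAMP-d2 and anti-cAMP-cryptate; fluorescence was read after 1 h. Fifteen concentrations, triplicate.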

The target of assay [9] is Thyrotropin receptor (Homo sapiens) (UniProt P16473). The experiment in a line: qHTS assay to identify small molecule antagonists of the thyroid stimulating hormone receptor (TSHR) signaling pathway (AID 1259385; calls by dose curve; also: nearly all actives have a fitted effect of over 20% in size). Put shortly: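 TSHR-HEK293 cells were plated and held 18 h at 37C/5% CO2, then given compound plus Ro20-1724 and stimulated with TSH at 1.5 ng/mL final. After 30 min at room temperature, cAMP was detected with cAMP-d2/anti-cAMP-cryptate (1 h) by fluorescence.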
Thyrotropin receptor (Homo sapiens), sequence (P16473 whole entry, looked up): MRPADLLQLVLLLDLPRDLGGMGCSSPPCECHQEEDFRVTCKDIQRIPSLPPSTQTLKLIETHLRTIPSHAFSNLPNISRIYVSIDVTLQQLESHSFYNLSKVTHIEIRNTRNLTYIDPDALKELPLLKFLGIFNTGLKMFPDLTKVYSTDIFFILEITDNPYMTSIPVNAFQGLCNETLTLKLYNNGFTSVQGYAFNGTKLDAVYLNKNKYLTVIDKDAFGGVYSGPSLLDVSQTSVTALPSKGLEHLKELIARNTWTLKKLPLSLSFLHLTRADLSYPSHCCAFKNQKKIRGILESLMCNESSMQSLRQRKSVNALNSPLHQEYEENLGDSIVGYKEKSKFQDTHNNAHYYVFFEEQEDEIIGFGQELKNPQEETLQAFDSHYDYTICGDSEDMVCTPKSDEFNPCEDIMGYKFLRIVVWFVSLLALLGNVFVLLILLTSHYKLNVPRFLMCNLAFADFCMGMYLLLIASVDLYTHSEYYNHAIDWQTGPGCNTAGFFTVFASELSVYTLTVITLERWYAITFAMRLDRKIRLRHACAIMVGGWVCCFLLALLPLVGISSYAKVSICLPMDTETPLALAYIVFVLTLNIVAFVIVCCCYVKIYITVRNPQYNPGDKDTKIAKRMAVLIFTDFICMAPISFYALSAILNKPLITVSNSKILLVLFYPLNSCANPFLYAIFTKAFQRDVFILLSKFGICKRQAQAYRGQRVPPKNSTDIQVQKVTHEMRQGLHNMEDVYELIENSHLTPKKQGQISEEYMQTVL

Assay [10] is described as follows: qHTS assay to identify small molecule agonists of the estrogen receptor alpha (ER-alpha) signaling pathway in the presence of an antagonist - cell viability counter screen (AID 1259386).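 Also: series mostly up to about 92 µM; cells exposed to compounds for 22 h at 37 °C before the viability read; nearly all actives have a fitted effect of over 30% in size.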 In a few lines: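 Viability counter screen using VM7Luc4E2 (full-length ER-alpha, four ERE-luciferase). The cells were treated with compounds alongside ICI-182,780 10.0nM for 22hr, and live-cell protease fluorescence was quantified with CellTiter-Fluor.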

Assay [11] deals with Progesterone receptor (Homo sapiens) (UniProt P06401). Kind of assay: qHTS assay to identify small molecule agonists of the progesterone receptor (PR) signaling pathway (AID 1346784; calls by dose curve; also: nearly all actives have a fitted effect of over 30% in size). In a few lines:
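Fluorescence from LiveBLAzer B/G FRET substrate cleavage (2 hr, RT) reported PR activation in PR-UAS-bla HEK 293T cells treated 16 hr at 37C/5% CO2 with compounds; medium contained 2% charcoal-stripped FBS.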

Assay [12] shares this target. Kind of assay: qHTS assay to identify small molecule antagonists of the progesterone receptor (PR) signaling pathway (AID 1346795; active = well fitted inhibition curve with a large enough effect in the signal ratio in the repeat runs, not every such curve was filed as active; the % refers to the signal ratio; also: potency is read from the fitted curve at half-maximal effect). Put shortly:
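Fluorescence intensity measured 2 hr after adding beta-lactamase FRET substrate to PR-UAS-bla HEK293T cells that had been co-treated 16 hr with compound and 1 nM R5020 (final concentration) in 2% charcoal-stripped FBS.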

A short description of assay [13]: qHTS assay to identify small molecule antagonists of the progesterone receptor (PR) signaling pathway - cell viability counter screen (AID 1346798). Also: series mostly up to about 92 µM; nearly all actives have a fitted effect of over 50% in size. Put shortly: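 CellTiter-Glo luminescence; PR-UAS-bla HEK293T, 3,000 cells/well; compound + R5020, 16 hr, 37C/5% CO2; 30 min RT before read.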
The nature of assay [14]: qHTS assay to identify small molecule agonists of the progesterone receptor (PR) signaling pathway - cell viability counter screen (AID 1346799; calls by dose curve; also: nearly all actives have a fitted effect of over 45% in size; also: potency is read from the fitted curve at half-maximal effect). In a few lines: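 In parallel with the beta-lactamase readout, cytotoxicity toward PR-UAS-bla HEK293T cells was measured by CellTiter-Glo luminescence following 16 hr compound incubation in 2% charcoal-stripped FBS medium.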
Assay [15] in a line: qHTS assay to identify small molecule antagonists of the TGF-beta/Smad signaling pathway - cell viability counter screen (AID 1346824). Also: nearly all actives have a fitted effect of over 50% in size. Put shortly:
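SBE-bla HEK 293T cells were plated overnight at 37 C, then given compounds in DMSO plus TGF-beta1 (added as 0.25 ng/mL solution) for 5 hr. After the bla read, CellTiter-Glo was added to the same wells and luminescence read after 30 min at room temperature.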

Assay [16] in a line: qHTS assay to identify small molecule agonists of the TGF-beta/Smad signaling pathway - cell viability counter screen (AID 1346829). Also: top concentration of the series differs between compounds; nearly all actives have a fitted effect of over 45% in size. In a few lines:
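SBE-bla HEK 293T cells plated overnight, compound exposure 5 hr at 37 C. Viability read in the same wells by CellTiter-Glo luminescence after 30 min at room temperature, following the beta-lactamase read.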

For assay [17], the target named is Thyrotropin-releasing hormone receptor (Homo sapiens) (UniProt P34981). The experiment in a line: qHTS assay to identify small molecule antagonists of the thyrotropin-releasing hormone receptor (TRHR) signaling pathway (AID 1346877; active = well fitted inhibition curve with a large enough effect in the repeat runs, not every such curve was filed as active; also: series mostly up to about 51 µM). In a few lines: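 Following an 18 h incubation at 37 °C and a 2 h calcium dye load, TRHR-HEK293 cells were exposed to compound (5 min, room temperature) and challenged with TRH, 1 nM final.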
Thyrotropin-releasing hormone receptor (Homo sapiens), sequence (P34981 whole entry, looked up): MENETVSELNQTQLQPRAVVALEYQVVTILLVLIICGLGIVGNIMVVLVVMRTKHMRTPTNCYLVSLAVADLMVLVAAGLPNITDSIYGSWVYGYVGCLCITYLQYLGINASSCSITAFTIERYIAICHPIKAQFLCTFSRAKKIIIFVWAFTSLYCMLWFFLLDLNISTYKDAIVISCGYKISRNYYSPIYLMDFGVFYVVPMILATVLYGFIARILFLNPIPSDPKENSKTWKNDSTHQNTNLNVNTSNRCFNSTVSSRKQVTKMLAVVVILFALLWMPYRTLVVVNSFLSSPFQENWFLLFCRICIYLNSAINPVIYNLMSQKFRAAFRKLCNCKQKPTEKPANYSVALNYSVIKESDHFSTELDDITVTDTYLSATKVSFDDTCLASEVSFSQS

Assay [18] in a line: qHTS assay to identify small molecule agonists of the TGF-beta/Smad signaling pathway (AID 1346859; active = well fitted activation curve with a large enough effect in the signal ratio in the repeat runs, not every such curve was filed as active; the % refers to the signal ratio; also: series mostly up to about 77 µM). In a few lines:
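After overnight seeding, SBE-bla HEK 293T cells are dosed with compounds in DMSO and kept 5 hr at 37 C, 5% CO2. LiveBLAzer-type FRET substrate is then applied for 2 hr at room temperature.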

A number with no mark means an inactive call. Inconclusive results are not listed. Calls of active or inactive are those of the source. Unless noted, calls follow the shape of the dose curve; as a rule, active = well fitted curve in the direction sought with a large enough effect in the repeat runs; inconclusive = weak or mixed curves; inactive = no such curve, though single readings can be large; an effect the other way counts as inactive or inconclusive.
% is scaled to controls: 0 for no effect and ±100 for the full control effect.

Estrogen receptor beta (Homo sapiens), sequence (Q92731 whole entry, looked up): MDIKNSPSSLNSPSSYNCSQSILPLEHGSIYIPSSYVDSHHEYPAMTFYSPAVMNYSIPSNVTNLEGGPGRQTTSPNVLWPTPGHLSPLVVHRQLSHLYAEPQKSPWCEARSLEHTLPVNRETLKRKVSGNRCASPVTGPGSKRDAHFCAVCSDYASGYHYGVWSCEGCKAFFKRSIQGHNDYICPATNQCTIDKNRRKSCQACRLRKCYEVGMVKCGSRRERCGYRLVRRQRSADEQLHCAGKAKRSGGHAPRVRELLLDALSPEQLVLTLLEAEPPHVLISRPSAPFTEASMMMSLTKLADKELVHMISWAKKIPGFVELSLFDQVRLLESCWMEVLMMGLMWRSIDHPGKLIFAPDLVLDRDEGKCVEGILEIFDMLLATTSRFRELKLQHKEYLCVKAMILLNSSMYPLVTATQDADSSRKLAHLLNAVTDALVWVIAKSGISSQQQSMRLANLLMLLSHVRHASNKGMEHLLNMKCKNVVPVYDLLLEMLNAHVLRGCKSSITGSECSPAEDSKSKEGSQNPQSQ
Progesterone receptor (Homo sapiens), sequence (P06401 whole entry, looked up): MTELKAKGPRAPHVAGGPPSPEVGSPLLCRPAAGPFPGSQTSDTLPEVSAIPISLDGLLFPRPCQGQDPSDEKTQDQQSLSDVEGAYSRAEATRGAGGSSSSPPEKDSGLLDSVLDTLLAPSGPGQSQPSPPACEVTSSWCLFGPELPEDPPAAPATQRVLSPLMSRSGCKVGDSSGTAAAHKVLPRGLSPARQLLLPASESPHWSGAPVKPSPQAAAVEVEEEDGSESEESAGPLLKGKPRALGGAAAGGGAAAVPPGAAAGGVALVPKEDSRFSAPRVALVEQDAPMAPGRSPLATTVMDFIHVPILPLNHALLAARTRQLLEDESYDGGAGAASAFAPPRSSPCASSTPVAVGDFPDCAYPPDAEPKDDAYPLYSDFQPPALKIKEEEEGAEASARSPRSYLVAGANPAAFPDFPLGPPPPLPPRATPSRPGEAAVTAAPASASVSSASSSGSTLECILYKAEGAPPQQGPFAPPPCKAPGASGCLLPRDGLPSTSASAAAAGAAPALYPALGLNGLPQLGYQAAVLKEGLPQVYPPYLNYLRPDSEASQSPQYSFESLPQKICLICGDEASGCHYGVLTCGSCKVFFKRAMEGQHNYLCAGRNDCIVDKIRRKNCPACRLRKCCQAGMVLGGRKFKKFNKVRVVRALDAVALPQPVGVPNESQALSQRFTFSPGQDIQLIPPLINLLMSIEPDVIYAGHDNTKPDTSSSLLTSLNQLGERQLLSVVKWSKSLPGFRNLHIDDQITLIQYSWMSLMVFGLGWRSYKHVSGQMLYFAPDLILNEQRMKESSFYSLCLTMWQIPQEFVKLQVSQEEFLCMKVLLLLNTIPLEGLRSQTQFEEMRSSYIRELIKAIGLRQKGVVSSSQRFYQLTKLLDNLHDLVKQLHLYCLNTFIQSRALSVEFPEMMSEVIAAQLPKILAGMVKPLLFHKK

Take `CC(CO)c1ccccc1` (stereo not given): the outcome in assay [1], in [2], in [6], in assay [7], in [8] and in [9] was inactive. In addition, the outcome in assay [15], in assay [16] and in [17] was inactive. The Potency entry in assay [3], in assay [4], in [5], in assay [10], in [11] and in assay [12] was “inactive” in each case. Also, the Potency result in assay [13] and in [14] was “inactive” each time.

For the compound `COc1cc2c(cc1OC)[C@@H]1CC(=O)[C@@H](CC(C)C)CN1CC2`, the compound was classed as inactive in assay [1], in assay [7], in assay [8], in [9], in [15] and in [16]. In addition, the compound was called inactive in [17]. For the same compound, the Potency result in [3], in [4], in [10], in assay [11], in [12] and in assay [13] was “inactive” throughout. In addition, the Potency entry in assay [14] is “inactive”.

Regarding `O=C(CCNNC(=O)c1ccncc1)NCc1ccccc1`, the compound was classed as inactive in assay [1], in [6], in assay [7], in assay [8], in assay [15] and in assay [16]. Further, the compound was called inactive in [18] and in assay [17]. Moreover, the Potency entry in [4], in [10], in assay [11], in assay [12], in [13] and in assay [14] was “inactive” in each case.

For `O=C(O)Cc1ccc(Cl)cc1Cl`, the call in assay [1], in [2], in [6], in assay [7], in assay [8] and in [15] was inactive. For the same compound, the outcome in [16], in [18] and in assay [17] was inactive. In addition, the Potency entry in assay [4], in [5], in assay [11], in assay [12], in assay [13] and in assay [14] was “inactive” each time.

For `CC(C)(C)OC(=O)c1ccc(O)cc1`, the compound was called inactive in assay [1], in [6], in assay [8], in [16] and in assay [17]. Also, the Potency entry in assay [3], in assay [4], in assay [5], in assay [10], in assay [11] and in assay [13] was “inactive” throughout. The Potency in assay [12] is 54.5 µM (active).

As for `O=C1c2cccc3c2[C@H](CCC3)CN1[C@@H]1CN2CCC1CC2`, the result in [1], in assay [6], in [7], in assay [8], in assay [9] and in [15] was inactive. For the same compound, the call in [16], in assay [18] and in assay [17] was inactive. Also, the Potency entry in [3] and in assay [11] was “inactive” throughout. The Potency in assay [14] was 26.6 µM (active).

Regarding `O=C(O)c1cc(Br)c(O)c(Br)c1`, the compound was called inactive in assay [1], in assay [2], in [6], in assay [8], in assay [9] and in [15]. In addition, the outcome in assay [16], in assay [18] and in [17] was inactive. Besides, the Potency entry in assay [3], in assay [4], in [5], in [11], in assay [12] and in [13] was “inactive” throughout. For the same compound, the Potency entry in assay [14] is “inactive”.

`C[Si](C)=O`: in assay [1], the activity change was 0.132% [at 8.39 µM]. The activity change, negative = cytotoxicity in [3] is -1.72% [at 8.39 µM]; in assay [4], 5.93% [at 8.39 µM]; in [6] it was 0.879% [at 8.39 µM]; in assay [13], 4.63% [at 8.39 µM]; in assay [14] it was 7.66% [at 8.39 µM]; in assay [16], 3.98% [at 6.97 µM]. In addition, the cAMP activity change in [8] was -4.18% [at 8.39 µM]. Besides, the figures for the activity change, negative = inhibition in [9] and in assay [12] were -2.39% [at 8.39 µM] and 12.9% [at 8.39 µM], respectively. Moreover, the figures for the activation in assay [11] and in assay [18] were 1.46% [at 8.39 µM] and -0.731% [at 6.97 µM], respectively. In assay [15], the viability change, negative = cytotoxic was 0.719% [at 6.97 µM].

As to `Cc1cccc2nccnc12`, the result in [1], in assay [6], in assay [7], in [8], in assay [9] and in [15] was inactive. Also, the compound was classed as inactive in assay [16], in assay [18] and in [17]. Moreover, the Potency result in assay [3], in [4], in [10], in assay [11], in [12] and in assay [13] was “inactive” throughout. Moreover, the Potency entry in assay [14] was “inactive”.

For the compound `CCO[Si](CCCS)(OCC)OCC`, the compound was called inactive in [1], in [2], in assay [6], in assay [8], in [9] and in [15]. In addition, the result in assay [16], in [18] and in assay [17] was inactive. Also, the Potency entry in assay [3], in [4], in assay [10], in [11], in [12] and in [13] was “inactive” each time. The Potency result in assay [14] was “inactive”.

The values above are taken from PubChem BioAssay (Tox21).
